“And” between values parts separate entries of the source, which are not always exact repeats. Equal values may be shown once. About 590 (28%) of roughly 2,100 compounds were called active. Not shown: some 42% with an inconclusive outcome. Calls follow the shape of the dose curve; as a rule, active = well fitted inhibition curve with a large enough effect; inconclusive = small, poorly fitted or top-dose-only effect; inactive = flat fitted curve, though single readings scatter. The list shows a part of the results.
Target: DNA dC->dU-editing enzyme APOBEC-3F (Homo sapiens) (UniProt Q8IUX4)
Assay: qHTS for inhibitors of Vif-A3F interactions: Cherry picks; also: nearly all actives have a fitted effect of over 70% in size;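 as to Max response: % of control where 0% means no effect; active compounds raise eYFP fluorescence by blocking Vif-driven A3F loss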
Details: HeLa A3F-eYFP + Vif (tagged APOBEC3F with the HIV-1 protein that degrades it), eYFP fluorescence, 24 h
Summary of the method: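 HeLa cells stably expressing A3F-eYFP plus Vif, cultured overnight, then exposed to compounds at several concentrations for 24 h at 37 deg C. Reduced Vif-driven degradation read as rising eYFP fluorescence (488 nm ex/500-530 nm em) by laser-scanning cytometry; MG132 as positive control.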
Potency is read from the fitted curve at half-maximal effect.

Chain of DNA dC->dU-editing enzyme APOBEC-3F (Homo sapiens) (Q8IUX4 whole entry, looked up): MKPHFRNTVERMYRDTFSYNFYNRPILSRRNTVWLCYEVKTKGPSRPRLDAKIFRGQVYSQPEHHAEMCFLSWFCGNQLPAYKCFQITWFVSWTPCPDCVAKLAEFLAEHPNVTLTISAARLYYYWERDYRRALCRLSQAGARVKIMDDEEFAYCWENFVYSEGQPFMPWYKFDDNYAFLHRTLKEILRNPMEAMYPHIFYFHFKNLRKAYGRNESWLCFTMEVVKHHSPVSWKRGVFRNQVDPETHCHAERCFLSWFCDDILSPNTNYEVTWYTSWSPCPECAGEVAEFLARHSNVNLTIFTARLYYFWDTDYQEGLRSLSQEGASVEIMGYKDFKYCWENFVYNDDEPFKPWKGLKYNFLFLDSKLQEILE

Potency, active:
CN(C)c1ccc(/C=C/c2ccnc3ccc(Br)cc23)cc1 3.66 µM
Cc1cc(N2CCN(c3ccc([N+](=O)[O-])c4cccnc34)CC2)c2ccccc2n1 10.3 µM
Cn1c(/C=C/c2ccc([N+](=O)[O-])o2)nc2ccccc2c1=O 16.4 µM
N#Cc1c(-c2ccc(F)cc2)c(-c2ccc(F)cc2)nn(CCO)c1=O 7.04 µM
O=c1[nH]c2cc(Br)cnc2nc1/C=C(\O)c1ccc(F)cc1 13 µM
N#C/C(N=Nc1ccccc1O)=N\Nc1ccccc1O 14.6 µM
Nc1c(C(=O)Nc2nccs2)sc2nc(-c3cccs3)cc(C(F)(F)F)c12 8.86 µM
COc1ccc(NS(=O)(=O)c2cc([N+](=O)[O-])ccc2N/N=C/c2c(C)[nH]c3ccccc23)cc1 16.4 µM
CN(C)c1ccc(/C=C/c2cc[n+](C)cc2)cc1 15.8 µM
COc1ccc(C(=O)c2sc3nc(-c4ccc(C)cc4)cc(C(F)(F)F)c3c2N)cc1 8.2 µM
COc1cc(/C=C2/CCC/C(=C\c3cc(O)c(OC)c(Cl)c3)C2=O)cc(Cl)c1O 8.2 µM
CCCCN1C(=O)C2Cc3c([nH]c4ccccc34)CN2C1=S (stereo unspecified) 15.8 µM
COc1ccc(/C=C2\C(=O)NC(=S)N2C(=O)c2ccc(F)cc2)cc1 13 µM
Cn1c(N)c(-c2ccccc2)c2ccc([N+](=O)[O-])cc2c1=O 4.98 µM
COCCN1C(=O)/C(=C/c2ccc(N3CCCC3)cc2)SC1=S 4.61 µM
Cc1cc(N/N=C/c2ccc([N+](=O)[O-])o2)nc2ccccc12 16.4 µM
Cc1ccc(N2C(=O)c3cccc4c(N5CCN(C)CC5)ccc(c34)C2=O)c2cccnc12 17.7 µM
O=C(NCc1ccccc1C(F)(F)F)c1cccc2c1C(=O)c1ccc(N3CCC(N4CCCCC4)CC3)cc1S2(=O)=O 16.4 µM
CCN(CC)c1ccc2c(c1)OC(N)=C(C#N)C2c1cccnc1 (stereo unspecified) 17.7 µM
CCc1ccc(NC(=O)/C(C#N)=C/c2cc3ccc(C)cc3nc2N2CCOCC2)cc1 14.6 µM
C=CCN1C(=O)/C(=C2/Sc3ccc(OC)cc3N2CC)SC1=S 9.2 µM
O=S(=O)(Nc1ccc(C(O)(C(F)(F)F)C(F)(F)F)cc1)c1ccc(Cl)c2nonc12 12.5 µM
N=C1S/C(=C\c2ccc(-c3cccc(Cl)c3)o2)C(=O)N1c1nccs1 18.4 µM
CCN1CCc2c(sc(NC(=O)c3ccc(S(=O)(=O)N(CC)c4ccccc4)cc3)c2C(N)=O)C1 9.94 µM
CC(C)(C)c1ccc(C(=O)C[n+]2cccc3cc(Cl)ccc32)cc1 20.6 µM
O=C1c2ccccc2-c2onc3c(N4CCN(C5CCCCC5)CC4)cc(NCCO)c1c23 3.66 µM
CCCCN(CCC(=O)O)c1ccc(/C=C/c2ccnc3ccccc23)cc1 18.4 µM
Nc1c(C(=O)Nc2ccc(S(=O)(=O)N3CCCC3)cc2)sc2nc3cc4c(cc3cc12)CCC4 6.51 µM
CCN(CC)c1ccc2cc(-c3nc(-c4ccccc4)no3)c(=O)oc2c1 3.66 µM
CCOCCCNC(=O)/C(C#N)=C/c1ccc([N+](=O)[O-])o1 16.4 µM
CN1CCCc2cc(/C=C/c3ccnc4ccccc34)ccc21 4.11 µM
CCc1cccc2cc3c(N)c(C(=O)Nc4ccc(S(=O)(=O)N5CCCC5)cc4)sc3nc12 2.8 µM
Cc1sc2ncnc(N=Nc3c(O)[nH]c4ccccc34)c2c1C 13 µM
O=C1S/C(=C/c2ccc(N3CCOCC3)o2)C(=O)N1Cc1ccc(F)cc1 2.8 µM
CC(=O)/C(N=Nc1cc(C)ccc1O)=C(\C)O 20.6 µM
Nc1c(C(=O)N/N=C/c2cccnc2)oc2nc(-c3ccccc3)cc(-c3ccco3)c12 13 µM
CCN(CC)c1ccc2cc(-c3nnc(-c4cccc(Cl)c4)o3)c(=O)oc2c1 0.58 µM
CCCCCCNc1ccc(/C=C/c2ccnc3ccccc23)cc1 18.4 µM
CC(NC(=O)/C(C#N)=C/c1ccc([N+](=O)[O-])o1)c1ccccc1 (stereo unspecified) 7.31 µM
C=CCN1C=CC(=CC=C(C#N)C#N)C=C1 11.2 µM
COc1ccc2[nH]c3c(c2c1)CCNC3c1ccc([N+](=O)[O-])o1 (stereo unspecified) 23.1 µM
CCOC(=O)/C=c1/s/c(=C/c2ccc3cc(OC)ccc3c2)c(=O)n1CC(=O)NCC1CCCO1 (stereo unspecified) 18.4 µM
COc1cc(N2CCCC2)c(OC)cc1/C=C1/NC(=S)NC1=O 3.53 µM
N#CC(=Cc1ccccn1)c1nc(-c2ccc(Cl)cc2)cs1 15.8 µM
CN(C)c1ccc(/C=C/C(=O)c2c(O)c3ccccc3oc2=O)cc1 1.46 µM
CCN(CC)c1cc(C)c(/C=C/c2ccnc3ccccc23)cc1C 13 µM
Cn1cc(C2=C(c3ccc(Cl)cc3Cl)C(=O)NC2=O)c2ccccc21 2.91 µM and 14.6 µM
CN(C)c1ccc(/C=C/c2cnnc3ccccc23)cc1 20.6 µM
Cc1cc(NC(=O)CSc2nc3c(C)cccc3cc2C#N)no1 7.31 µM
CCOc1cc(/C=C(/C#N)C(=O)Nc2ccc(O)cc2)cc(Br)c1O 15.8 µM

Max response, inactive:
Cc1ccc(NC(=S)Nc2ccccn2)c(C)c1 1.92%
Cc1ccc(S(=O)(=O)N2CCN(C(=O)CSC(=S)N3CCCC3)CC2)c(C)c1 1.16%
CC(=O)c1cc2c(cc1NS(=O)(=O)c1ccc(C)cc1)OCCO2 -26.6%
CC(C)(C)c1ccc(OCC(=O)Nc2ccc3c4c(cccc24)C(=O)NC3=O)cc1 5.82%
Cn1c(=O)c(N)c2c3c(c(Br)ccc31)C(=O)c1ccccc1-2 0.0476%
Cc1c(N/N=C(\C#N)C(=O)c2ccc(Cl)cc2)c(=O)n(-c2ccccc2)n1C -12.8%
Cc1ccc(N=Cc2c(O)n(-c3nccs3)c(=O)c3ccccc23)c(C)c1 -4.13%
COCCNC(=S)NN=C1CCCCCC1 2.16%
Nc1c(C(=O)O)sc2nc(-c3ccc(F)cc3)cc(-c3ccccc3)c12 -11.4%
CCn1c(CNC(=O)C23CC4CC(CC(C4)C2)C3)nnc1SCC(=O)Nc1ccc(OC)cc1 6.03%
CCOC(=O)c1ccc(NC(=S)NC(=O)C2CCCC2)cc1 -3.01%
COc1ccccc1C(=O)NC(=S)Nc1ccc(NC(=O)c2ccco2)cc1 -12.8%
Cc1ccc(-n2c(=O)c3ccc(C(=O)NCc4ccccc4Cl)cc3n(CC(=O)Nc3cccc(Cl)c3)c2=O)cc1 -26%
COCCCNC(=S)N/N=C/c1cccc(OC)c1O -1.71%
Cc1cc(C)nc(-n2nc(C)cc2NC(=O)c2ccc(F)cc2F)n1 -0.0521%
O=C(O)Cc1sc(NC2CCCCC2)nc1-c1ccc(Cl)cc1 -1.51%
Cc1ccc(F)c(S(=O)(=O)NC(=O)C2(C)CCN2C(=O)Cc2ccc(Cl)cc2Cl)c1 (stereo unspecified) 0.983%
COc1ccc(NC(=S)Nc2ncccc2C)c(OC)c1 0.806%
Cc1ccc(N2C(=O)CS/C2=C(\C(Cl)=C(Cl)Cl)[N+](=O)[O-])cc1 2.65%
O=C(O)CSc1c2ccccc2cc2ccccc12 -4.37%
CCOc1cc([N+](=O)[O-])cc2c1C(=O)Nc1ccccc1O2 -12%
CCS(=O)(=O)C1=NN2C(=N)/C(=C\c3ccc(SCc4ccco4)o3)C(=O)N=C2S1 -0.189%
Cc1cccc(CSc2cccc3cccnc23)c1 2.73%
O=Cc1s/c(=N\S(=O)(=O)c2ccccc2)n(CCCCl)c1Cl -29.9%
CS(=O)(=O)N(CC(=O)N1CCN(Cc2ccccc2)CC1)c1ccccc1F 0.272%
O=S(=O)(Nc1nc2ccccc2nc1N1CCc2ccccc2C1)c1ccc(Br)cc1 -17%
Cc1ccc(S(=O)(=O)N2CCCCC2)cc1NC(=O)Cn1ncc(Cl)c(Cl)c1=O -13.3%
O=C(COc1ccccc1-c1ccccc1)NN=C1CCCC1 -15.6%
O=C(NC(=S)Nc1ccc(-c2ccccc2)cc1)c1ccccc1 1.35%
C=C1C(=O)O[C@H]2C1CC[C@@](C)(O)C13C=CC(C)(C21)C1(C3)C(=O)O[C@@H]2C3C(C)=CCC3[C@](C)(O)C[C@H](OC(C)=O)C21 (stereo partly specified) -25.3%
OCCCn1c(C2CCCN2c2nc(-c3ccc(Cl)cc3)cs2)nc2cc(Cl)c(Cl)cc21 (stereo unspecified) -3.45%
CC(=O)c1cccc(-c2ccnc3c2CC(C(=O)Nc2cccc(NS(C)(=O)=O)c2)O3)c1 (stereo unspecified) -25.6%
CC1C/C(=N\NC(N)=S)c2cc(Cl)ccc2S1 (stereo unspecified) -5.07%
COc1cccc(/C=N/n2c(C3CCCCC3)n[nH]c2=S)c1O 2.43%
Cc1c(C(=O)Nc2cnccn2)oc2ccccc12 -18.9%
CCC(=O)Nc1nonc1-c1nc2ccccc2n1Cc1ccccc1 -26.4%
COc1ccc(S(=O)(=O)N2CCN(C(=O)c3ccc([N+](=O)[O-])o3)CC2)cc1 -3.97%
Cc1cc(C)nc(Nc2n[nH]c(COc3cccc4ccccc34)n2)n1 -15.5%
O=C(N/N=C/c1ccc([N+](=O)[O-])o1)c1cn2ccc3ccccc3c2n1 -11.2%
ClCC1NCC(c2ccccc2Cl)c2c1[nH]c1ccccc21 (stereo unspecified) -5.81%
O=C1CC(c2cc(Br)ccc2F)c2cc3c(cc2N1)CCC3 (stereo unspecified) -29.3%

From PubChem BioAssay AID651814 (National Center for Advancing Translational Sciences (NCATS), 2012)
